Drawing on ChEMBL document CHEMBL4513216, “Probing the Open Global Health Chemical Diversity Library for Multistage-Active Starting Points for Next-Generation Antimalarials” (ACS Infect Dis, 2020), this text covers INHIBITION for 53 compounds.

SMILES strings stand for the structures. In all, about 69,000 compounds went through this assay and about 8,600 (12%) showed an effect of 50% or more. The sample holds strong results, similar compounds and a random draw of the others, so the mix is not that of the screen.

The subject of the experiment is Plasmodium berghei. Briefly: Screen against P. berghei liver stage (PbLuc), transformed with Luciferase, at 10uM. The experiment is classed as functional, HepG2. Particulars: tested at 10 uM.
Regarding `c1ccc(CN2CCN(Cc3cnc(C4CCCCO4)nc3)CC2)cc1` (stereo not drawn), the INHIBITION is listed as 10.9%.

As for `Cc1occc1C(=O)N1CCC[C@]2(C[C@@H](OCc3ccccn3)CO2)C1`, the INHIBITION worked out at 22.9%.

With `Cc1cc(CN2CCC(N(C)Cc3nnc(C4CC4)n3C)C2)on1` (stereo not drawn), the INHIBITION is given as 19.2%.

Regarding `c1ccc(C2CCN(c3cncc(-n4cccn4)n3)CC2)cc1`, the INHIBITION came out at 85.1%.

`Cn1cc(CCNC(=O)N2CCCC(c3nncn3C)C2)cn1` (stereo not drawn): the INHIBITION turned out to be -18%.

For `CCCC1CN(CCOC)C(=O)c2cccnc2O1` (stereo not drawn), the INHIBITION is 26.8%.

In the case of `CC(Oc1ccc(F)cc1F)C(=O)N1CCC2(CCCO2)CC1` (stereo not drawn), the INHIBITION amounted to 14.9%.

With `N#CCCN(Cc1cccnc1)C(=O)c1ccc(-n2cnnn2)cc1`, the INHIBITION was determined as 18.6%.

`NC(=O)c1c(NC(=O)C2CCCO2)sc2c1CCc1ccccc1-2` (stereo not drawn): the INHIBITION came out at -57.9%.

Consider `CC(NC(=O)C1=NN(C)C(=O)CC1)c1ccccc1Cl` (stereo not drawn), for which the INHIBITION is listed as 35.4%.

Turning to `Cc1nn(C2CCCCC2)c2nc(C(C)(C)CN3CCOCC3)[nH]c12`, the INHIBITION is given as -16.9%.

With `Cc1cc(N2CCN(C(=O)c3cccnc3)CC2)nc(C)n1`, the INHIBITION is 6.26%.

On to `CCNc1ncc(CN2C[C@@H](C(=O)O)[C@H](C3CC3)C2)cn1`, for which the INHIBITION came to 58.2%.

For the compound `Cc1ccc(N2CCCC(NCc3sccc3C)C2)nn1` (stereo not drawn), the INHIBITION is reported as 36.1%.

Regarding `CC(C)(C(=O)N1CCC(CS(N)(=O)=O)CC1)c1ccccc1F`, the INHIBITION was 17.9%.

Regarding `Cc1ccc2nc(C3CCCN(Cc4ccccc4)C3)nc(O)c2c1` (stereo not drawn), the INHIBITION was 30.8%.

Take `CCc1cnc(N2CCc3ncnc(N4CCN(C)CC4)c3CC2)nc1`: the INHIBITION came out at 36.2%.

On to `CCCC(=O)n1ccn(S(=O)(=O)c2ccc(C)cc2)c1=O`, for which the INHIBITION is 5.18%.

Regarding `Cc1noc([C@H]2CC[C@@H]3[C@@H](CCN3c3ncccn3)O2)n1`, the INHIBITION is recorded as 51.4%.

Regarding `O=C(CN1CCC(c2cc(=O)n3c(n2)CCCCC3)C1)N1CCCCC1` (stereo not drawn), the INHIBITION was 1.5%.

Turning to `COc1ccc(C(=O)N2Cc3c(Cn4ccnc4)nn(C)c3C2)cc1`, the INHIBITION is given as 32.4%.

Consider `Cc1ccc(C(=O)Nc2ccc(N3CCCC3)cn2)cc1F`, for which the INHIBITION stood at -6.12%.

For the compound `COc1ccccc1CC(=O)NC(CC(=O)O)c1ccc(F)cc1` (stereo not drawn), the INHIBITION is recorded as 32.3%.

Regarding `OC(CN1CCC(c2ccn[nH]2)CC1)c1cc(F)ccc1F` (stereo not drawn), the INHIBITION is -4.94%.

On to `CC(=O)NCc1cncc(C2CCCN2C2CCOCC2)n1` (stereo not drawn), for which the INHIBITION is given as -4.15%.

As to `CC(C)(C)c1nc(CNC2CCCN(c3cccnn3)C2)no1` (stereo not drawn), the INHIBITION stood at 79.2%.

Take `Cc1nn2cc(CCNC(=O)c3cc(C(C)C)no3)nc2s1`: the INHIBITION was -97.2%.

Regarding `CC(C)CCn1[nH]c(CNc2ccc(F)cc2)nc1=O`, the INHIBITION is 15.1%.

Regarding `CC(=O)N1CCN([C@@H]2CCC[C@@H](N(C)C(=O)C3CC3)[C@H]2O)CC1`, the INHIBITION was 45.6%.

Take `CC(C(=O)N(C)C)N1CCc2onc(-c3cccc(F)c3)c2C1` (stereo not drawn): the INHIBITION is given as 40.9%.

For the compound `CC(C(=O)Nc1ncccn1)N1CCC(n2ccnc2)CC1` (stereo not drawn), the INHIBITION is 54.4%.

As for `O=C(N[C@@H]1CN(Cc2ccc(F)c(F)c2)C[C@H]1O)c1cscn1`, the INHIBITION is on record as 2.6%.

Consider `CN(C)CCN1CCC2[C@@H]1CCN2Cc1ccc2c(c1)OCO2` (stereo partly drawn), for which the INHIBITION is given as -9.74%.

For `Cc1sc2nc(CCN)nc(N(CCN(C)C)CC3CCCO3)c2c1C` (stereo not drawn), the INHIBITION was determined as 51.3%.

On to `CC(O)(CNC(=O)c1c(F)cccc1Cl)C1CC1` (stereo not drawn), for which the INHIBITION came to 9.79%.

Regarding `CN(Cc1ccoc1)C(=O)C1(Oc2ccc(Cl)cc2)CCNCC1`, the INHIBITION is given as 11.9%.

For `CC(=O)N1CCCC(c2ccnc(Nc3cnccn3)c2)C1` (stereo not drawn), the INHIBITION was found to be -9%.

In the case of `Cc1nn(C)c(C)c1C1CCCN1C(=O)c1cnc2onc(C)c2c1` (stereo not drawn), the INHIBITION was -2.53%.

On to `CC(C)c1noc(CN2CCN(C(=O)OC(C)(C)C)C(C)C2)n1` (stereo not drawn), for which the INHIBITION is on record as 33.6%.

Turning to `CN(C)[C@H]1CCCCN(C(=O)COCc2nc3cc(F)ccc3[nH]2)C1`, the INHIBITION is given as 51.3%.

On to `c1ccc(CN2Cc3[nH]nc(COc4cccnc4)c3C2)nc1`, for which the INHIBITION came out at 25.8%.

Consider `N#Cc1c(F)cccc1N1CCC(C(=O)Nc2nccs2)CC1`, for which the INHIBITION stood at 17.5%.

For the compound `Cc1cccc(-c2nccnc2C2CCN(C)CC2)c1C`, the INHIBITION is 54.5%.

As to `CC(c1nc(C2CC2)no1)N1CCN(Cc2nnc(C3CC3)o2)CC1` (stereo not drawn), the INHIBITION was -51.5%.

With `CN(CCCc1n[nH]c(N)c1C#N)C(=O)Nc1cc(Cl)cc(Cl)c1`, the INHIBITION is 63.7%.

With `CC(C)N1CCN(C)CC1c1nnc2ccc(C(=O)N3CCCC3)cn12` (stereo not drawn), the INHIBITION worked out at 82.8%.

For the compound `Cc1csc(CN2CCC(C(=O)O)(n3ccc(-c4ccco4)n3)CC2)n1`, the INHIBITION was 51.3%.

`c1cc2c(cc1-n1nc(C3CC3)nc1-c1csnn1)OCCO2`: the INHIBITION worked out at 27.2%.

With `CC(=O)N(Cc1noc(C)n1)C1CCN(Cc2ccc(C#N)cc2)C1` (stereo not drawn), the INHIBITION is reported as 27.4%.

`O=C(Cc1ccc2c(c1)OCCO2)NC1CC1`: the INHIBITION is on record as -60.4%.

Turning to `CN(C)[C@@H]1CO[C@H](CNC(=O)c2ccccc2)[C@H]1O`, the INHIBITION worked out at 53%.

With `CC(C)CN1CCC2(C=C(C(=O)N(C)C)c3ccccc32)CC1`, the INHIBITION turned out to be 30.3%.

For the compound `Cn1ccc(C(=O)NCc2ccc(Cn3ccnc3)cc2)cc1=O`, the INHIBITION is -7.17%.
